The panel holds about 83,000 compounds, 20% with a hit somewhere; the sample as a whole holds those more often.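 96-well plates, one dose, 48 hours. Percent growth reported; active if below 10.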 Values without a mark were called inactive. Active and inactive are the calls of the source.
system: NCI/ADR-RES ovarian; assay: NCI-60 one-dose screen, 48 h (100 = growth as untreated, 0 = no growth, -100 = all killed); conditions: 10 µM unless noted

| SMILES | growth |
| --- | --- |
| Nc1ccc(F)c(Cl)c1F | 105% |
| COc1ccc(Br)c2c1C(=O)CC2 | 110% |
| Oc1cccnc1CN1CCCC1 | 108% |
| CC(C)(CC(=O)O)CC(=O)O | 99.9% |
| CN=S(=O)(OCCCCCOS(=O)(=NC)c1ccc(C)cc1)c1ccc(C)cc1 (stereo not drawn) | 89.7% |
| NC(CO)(CO)c1ccccc1 | 111% |
| CC1CC2C3CCC4=CC(=O)CCC4(C)C3CCC2(C)C1(O)C(=O)CO (stereo not drawn) | 114% |
| CC(c1ccccc1)N1C(=O)CSC1=S (stereo not drawn) | -62.5% (active) |
| CN1CCN(C(=S)S)CC1 | 108% |
| Nc1ncnc(Nc2ccccc2)n1 | 111% |
| O=c1cc(C(F)(F)F)[nH]c(=S)[nH]1 | 109% |
| CCOC(=O)c1c(C)[nH]c(C)c1C=O | 107% |
| CCOP(=O)(NC(c1ccccc1)c1ccccc1)OCC | 104% |
| CC(C)(C)[Si](C)(C)OCC1OC(n2cnc3c(N)ncnc32)CC1OS(C)(=O)=O (stereo not drawn) | 103% |
| Nc1nc(Cl)cc(Cl)n1 | 95.8% |
| C=C(C)COc1ccc(C(C)(C)C)cc1 | 107% |
| Nc1ccc2c(c1)Cc1cc(N)c(N)cc1-2 | 101% |
| Clc1ccc(C(SCc2ccccc2)SCc2ccccc2)cc1 | 98.9% |
| O=[N+]([O-])c1ccc(-c2nc(N(CCO)CCO)c3ccccc3n2)o1 | 5.04% (active) |

| SMILES | growth |
| --- | --- |
| CCNC(=O)OCCc1c2ccccc2nc2ccccc12 | 119% |
| C=C(OC(C)=O)c1ccccc1 | 109% |
| O=C(OCc1ccccc1)n1nnc2ccccc21 | 111% |
| Cc1ccc2nc(N)nnc2c1 | 96% |
| CC(=O)NC(CCC(=O)c1ccccc1)C(=O)O (stereo not drawn) | 106% |
| CCOC(=O)/C(C#N)=C\c1c[nH]c2ccccc12 | 88.5% |
| CCN(C(=O)Nc1ccccc1Cl)c1ccccc1 | 107% |
| Nc1cc2ccccc2c(O)c1O | 55.3% |
| NC(CSSCC(N)C(=O)O)C(=O)O (stereo not drawn) | 84.8% |
| COc1cc(C(=O)N2CCN(c3ccccc3)CC2)c2ccccc2n1 | -43.6% (active) |
| Cc1ccc(C)c(CCO)c1 | 102% |
| S=c1nc2[nH]c3ccccc3c2n[nH]1 | 102% |
| NCCCN1CCCC1=O | 101% |
| Cc1c(Cl)cccc1N=C=S | 89.3% |
| O=[n+]1ccn([O-])c2ccccc21 | 103% |
| Nc1ncnc2c1ncn2C1OC(CO)C2OC21 (stereo not drawn) | 110% |
| CCOc1ccc2c(c1)c(C)cc(C)[n+]2CC | 113% |
| Cc1ccc(S(N)(=O)=O)cc1Cl | 117% |
| O=C1C=Cc2ccccc2/C1=C/c1[nH]c(=O)[nH]c1O | 67.8% |
